Compound activity (PubChem)
D1 agonist = activates the human D1 dopamine receptor; actives 1% (n = 360,000); AID 504660; activation, % at 2 µM; HEK293 T-REx D1 cells, calcium flux, agonist mode; P21728; also: 0% is about no effect
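Tetracycline-induced HEK293 TREx D1 cells, force-coupled to calcium signalling, were dye-loaded with a no-wash calcium kit. Compound was pin-added after a 10 s baseline. Fluorescence was read kinetically at 1 cycle/s for 180 s, with calcium rises flagged as agonism.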
D1 antagonist = antagonists of human D1 dopamine receptor; activity change, negative = inhibition, % at 10 µM; actives 3.2% (n = 360,000); HEK293 TREx D1 cells, calcium flux, dopamine EC80; hits give low values; AID 504652; in the data active = activity change below about -30%; also: % is scaled to controls: 0 for no effect and ±100 for the full control effect
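After overnight tetracycline induction at 30 C, force-coupled D1 HEK293 cells took up a no-wash calcium dye at room temperature. Compounds were added and monitored 180 s, and the response to EC80 dopamine was then recorded.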
TRHR enhancer = TRH receptor (human) allosteric enhancement; P34981; TRHR cells, fluo-8 calcium fluorescence, EC20 TRH enhancement; enhancement, % at 2 µM; actives 0.66% (n = 360,000); in the data active = enhancement above about 30%; also: 0% is about no effect
Target sequence (P34981 whole entry, looked up): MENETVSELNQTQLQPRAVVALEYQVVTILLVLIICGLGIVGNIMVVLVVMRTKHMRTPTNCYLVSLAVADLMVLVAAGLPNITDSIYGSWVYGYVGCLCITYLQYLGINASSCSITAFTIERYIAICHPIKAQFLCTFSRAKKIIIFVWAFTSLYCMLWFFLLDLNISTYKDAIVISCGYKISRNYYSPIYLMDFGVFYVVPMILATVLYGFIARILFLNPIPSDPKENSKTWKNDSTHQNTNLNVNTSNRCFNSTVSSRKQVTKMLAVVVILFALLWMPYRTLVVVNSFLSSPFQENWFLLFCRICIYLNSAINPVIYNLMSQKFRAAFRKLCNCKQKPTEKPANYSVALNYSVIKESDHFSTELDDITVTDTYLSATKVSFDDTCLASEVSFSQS
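Enhancer read-out: after compound pinning and an initial kinetic agonist-mode read, an EC20 of TRH (10 nM final) was injected and fluo-8 calcium signal (Ex 480/Em 530) followed at 1 s/cycle for 100 cycles in TRHR-expressing cells.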
TRHR ag = agonists of human TRH receptor. P34981. activation, % at 2 µM. AID 493084. actives 0.18% (n = 360,000). TRHR cells, calcium flux fluo-8, FDSS agonist mode; also: 0% is about no effect
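TRHR-expressing cells loaded with fluo-8 calcium dye; 23 nL library compound pin-transferred, kinetic FDSS fluorescence (Ex 480/Em 530) recorded about 180 s for agonist-induced calcium release, before a 10 nM TRH EC20 addition for potentiator mode.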
D1 potentiator = potentiators of human D1 dopamine receptor | HEK293 TREx D1 cells, calcium flux, dopamine EC20 potentiation | potentiation, % at 10 µM | actives 0.036% (n = 360,000); in the data active = potentiation above about 30%; also: 0% is about no effect
Active calls of the source: *; . = no result given; ! = a repeat was not active. This is a sample that favours compounds with a hit; in the whole collection about 4.7% have one here. Rule as the data show it, unless noted: active = activation above about 30%; inactive = the rest.

SMILES	D1 agonist	D1 antagonist	TRHR enhancer	TRHR ag	D1 potentiator
O=c1[nH]c2ccccc2nc1/C=C/c1ccc(F)cc1	35.3*	-8.6	1.4	-2.4	-4.8
O=C1NC(Cc2ccccc2)c2nc3cc(F)ccc3c(=O)n2-c2cc(Cl)ccc21 (stereo not given)	6.3	23.6	5.6	0.2	4.6
CCN1CCN(Cc2ccc(OCc3ccccc3)cc2)CC1	37.8*	-12.7	5.1	0.0	-6.2
CCOC(=O)c1c(C)[nH]c(C(=O)N/N=C/c2ccc(Br)cc2)c1C	3.0	-40.4*	-5.0	-1.5	-7.4
COC(=O)c1sc(N2C(=O)c3oc4ccc(C)cc4c(=O)c3C2c2ccc(OC)cc2)nc1C (stereo not given)	1.9	15.7	6.2	0.8	-1.8
COc1ccc(-n2c(SCc3nc(-c4ccc(C)cc4)no3)nnc2-c2ccccc2)cc1	4.1	4.0	6.0	0.8	-0.2
CSc1nc(NC(C)(C)C)nc(Oc2ccc(=O)n(C)n2)n1	2.0	-34.2*	3.8	1.0	-6.6
Cc1ccc(NS(=O)(=O)c2cc(C(=O)N3CCN(C)CC3)ccc2C)cc1	-1.0	-34.3*	-0.1	0.4	-3.8
CCn1c(Cl)c(C=O)s/c1=N\S(=O)(=O)c1ccccc1	1.6	-38.4*	-11.0	1.6	-11.8
CCN(c1ccccc1)c1nnc(NC(=O)Nc2ccc(C)cc2)s1	-2.4	-34.5*	0.9	-0.3	-2.8
O=C(CN1C(=O)C2CCCCC2C1=O)Nc1ccc(OC(F)F)c(Cl)c1 (stereo not given)	1.2	-31.9*	6.0	1.2	-2.4
CCCSc1oc(-c2ccco2)nc1S(=O)(=O)c1ccc(Br)cc1	16.6	-36.4*	9.0	-0.4	1.9
O=C(COC(=O)CSc1ccc(F)cc1)NCCCc1ccccc1	4.4	24.9	3.0	-0.8	-2.2
COC(=O)c1c(NC(=O)c2ccccc2)sc2c1CC(C)(C)NC2(C)C	2.4	-31.1*	-3.2	0.0	-2.0
COc1ccc(NC(=O)c2c(NC(=O)COc3ccccc3)sc3c2CCCCC3)cc1	-1.0	-36.8*	-5.8	0.1	3.2
CCN(CC)c1ccc2cc(C=O)c(=O)oc2c1	186.8*	3.0	9.4	116.2*	-4.2
CC(C)C(c1nnnn1C1CCCCC1)N1CCc2ccccc21 (stereo not given)	-0.4	6.0	-0.2	-1.0	1.9
COc1ccc2nc(N(Cc3cccnc3)C(=O)C3CCCCC3)sc2c1	2.4	.	4.6	-0.2	-2.4
COc1ccc(C2C=C(c3ccc(C)cc3)Nc3c(C(=O)Nc4ccccc4)cnn32)cc1 (stereo not given)	3.4	10.1	-6.7	0.1	-0.1
COc1ccc(C(=O)Nc2ccc(OCC(=O)N3CCOCC3)cc2)c(OC)c1OC	5.2	5.4	-1.6	-0.2	-2.6
O=C(N/N=C/C(c1ccccc1)c1ccccc1)c1ccccc1F	4.7	-4.2	-6.8	-1.2	-1.4
Cc1ccc(C(=O)NC2CC3CCCC(C2)N3Cc2ccccc2)cc1 (stereo not given)	-0.6	-83.9*	10.2	-0.5	-8.8
Cc1cccnc1NC(=O)CSc1nnc(CNC(=O)c2cccc([N+](=O)[O-])c2)n1C	2.8	13.6	12.9	-0.2	5.7
Cc1c(Cl)cccc1NC(=O)CCN1C(=O)c2ccccc2Sc2ncccc21	5.9	7.2	0.1	-0.2	-0.8
CN(C)CCN(Cc1ccco1)C(=O)c1oc2ccccc2c1NC(=O)COc1ccccc1	16.0	-40.3*	4.0	1.7	-13.0
SMILES	D1 agonist	D1 antagonist	TRHR enhancer	TRHR ag	D1 potentiator
COc1ccc(NS(=O)(=O)c2cccc(C(=O)N(C)Cc3ccc(SC)cc3)c2)cc1	0.2	-15.4	-2.0	-0.2	-3.2
CCN(CC(=O)NCc1ccc(F)cc1)C(=O)c1ccc(C)o1	4.4	14.8	32.3*	0.7	-1.9
Cc1c(NC(=O)c2sc3ccccc3c2Cl)cccc1-c1nc2ccccc2o1	-0.7	2.2	4.5	-0.1	2.3
CCN(Cc1ccccc1)c1ccc(/C=C(\C#N)c2ccccn2)cc1	31.4*	11.5	6.4	5.0	10.3
CCCCNc1nc(Oc2ccc(=O)n(C)n2)nc(N2CCOCC2)n1	0.1	4.1	1.1	-0.5	-0.9
CCOc1ccc(NCc2cccn2-c2nnc(N3CCC(C(=O)NCCc4ccc(OC)c(OC)c4)CC3)s2)cc1	6.7	-31.3*	-2.1	0.6	-3.5
CCC(CC)C(=O)Nc1cccc(C(=O)N2CCOCC2)c1	2.5	-31.8*	1.6	0.1	-0.1
Cc1ccc2ncc(C(=O)Nc3ccc(F)cc3F)c(=O)n2c1	1.0	-1.5	0.6	-0.1	0.4
CCNc1ccccc1CP(=O)(c1ccccc1)c1ccccc1O (stereo not given)	35.2*	-0.7	4.8	18.3	-6.2
CSc1ccccc1OCc1cc(C(=O)N2CCc3c(Cl)cccc3C2)no1	10.4	11.0	0.9	0.3	-5.4
CCc1ccc(N=C2NC(=O)/C(=C/c3cc(OC)c(OC)c(OC)c3)S2)cc1	3.3	-25.6	-0.3	-0.1	-4.4
CCOC(=O)c1cc(CC)sc1/N=C/C1C(=O)CC(C)(C)CC1=O	0.6	-48.7*	-2.6	-0.6	-1.4
Cc1ccc(NC(=O)CSc2nc3ccccc3n2CC(=O)N(C)C2CCCCC2)cc1C	3.0	8.5	-3.1	0.5	6.2
Cc1ccc(C(NC(=O)N2CCOCC2)C(Cl)Cl)cc1F (stereo not given)	0.8	-8.0	1.3	-0.6	0.4
CCOC(=O)c1ccc(NC(=O)c2cnc3c(-c4ccc(F)cc4)c(C)nn3c2C)cc1	4.0	-39.7*	-4.8	0.8	-5.0
CC(NC(=O)c1ccc(Br)o1)C1CCCO1 (stereo not given)	0.2	-30.6*	-6.5	-0.4	-10.1
Cc1ccc(C(=O)Nc2cccnc2)cc1Cl	0.5	-5.1	-7.7	-0.6	2.6
CCOc1ccc(C2C(C(N)=O)=C(C)Nc3nc(SCc4ccccc4F)nn32)cc1 (stereo not given)	1.4	0.9	3.9	0.4	0.5
Cn1c(CCN2CCCCC2)nc2cc(NS(=O)(=O)c3ccccc3)ccc21	2.4	-13.8	2.3	-0.1	-5.2
COc1ccc(-c2nc(CSCC(=O)NCCc3ccc(C)cc3)c(C)o2)cc1OC	0.0	-1.4	-4.3	0.7	2.0
Cc1ccc(NC(=O)Nc2ccccc2)cc1[N+](=O)[O-]	23.7	-33.2*	-7.0	2.0	-10.0
CN(C)CCC(=O)NCC1OCCc2ccccc21 (stereo not given)	0.6	-33.7*	-7.8	-0.6	-4.7
C=CCn1ccc(=NC=C(C#N)C#N)c2ccccc21	31.3*	-6.0	0.3	17.2	-11.8
CCCCC(=O)OCC(=O)Nc1cccc(S(=O)(=O)NC2=NCCCCC2)c1	1.7	-32.2*	-3.3	0.4	-5.3
